Consider 29 compounds from PubChem BioAssay (Tox21).

In test [1] the target is Aryl hydrocarbon receptor (Homo sapiens) (UniProt P35869). The test can be described thus: qHTS assay to identify small molecule that activate the aryl hydrocarbon receptor (AhR) signaling pathway (AID 743085). Further: nearly all actives have a fitted effect of over 15% in size. Further: potency means the concentration at half of the fitted maximal effect.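 On activation: HG2L7.5c1 human HepG2 liver cells with stably integrated DRE-driven firefly reporter; series mostly up to about 70 µM.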 The method in brief: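 Luminescence (ONE-Glo) from a dioxin-responsive-element luciferase reporter in HG2L7.5c1 HepG2 cells after 24 hr compound exposure at 37C; viability measured by CellTiter-Fluor fluorescence beforehand.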
A general note: In qHTS, concentration-response curves come from the screen itself.

Test [2] in a line: qHTS assay to identify small molecule antagonists of the peroxisome proliferator-activated receptor gamma (PPARg) signaling pathway - cell viability counter screen (AID 743194). Further: nearly all actives have a fitted effect of over 55% in size. Put shortly: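 PPARg-UAS-bla HEK293H cells were plated, rested 5 h at 37 C, then treated with compounds plus rosiglitazone (50 nM final) for 17 h at 37 C; viability was then read by CellTiter-Glo luminescence after 30 min at room temperature.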

A short description of test [3]: qHTS assay for small molecule activators of the heat shock response signaling pathway (AID 743210; active means well fitted activation curve with a large enough effect in the signal ratio in the repeat runs, with a control signal flat, not every such curve was filed as active; the % refers to the signal ratio;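 further: HeLa cells with beta-lactamase reporter driven by heat shock elements; series mostly up to about 63 µM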). Put shortly: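 Reporter gene assay: HeLa cells stably bearing an HSE-bla construct, compound treatment 5 h at 37 C, LiveBLAzer substrate 2.5 h at RT, fluorescence intensity.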
Test [4] can be described thus: qHTS assay to identify small molecule agonists of the peroxisome proliferator-activated receptor delta (PPARd) signaling pathway - cell viability counter screen (AID 743211). Further: nearly all actives have a fitted effect of over 55% in size. Put shortly:
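Viability was measured as CellTiter-Glo luminescence (30 min, room temperature) in the same wells as the beta-lactamase readout. GeneBLAzer PPARd UAS-bla HEK293H cells received compound after 5 h plating and were incubated 17 h at 37 C.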

Test [5] is described as follows: qHTS assay for small molecule agonists of the antioxidant response element (ARE) signaling pathway (AID 743202; active means well fitted activation curve with a large enough effect in the signal ratio in the repeat runs, not every such curve was filed as active; the % refers to the signal ratio; further: potency means the concentration at half of the fitted maximal effect). The method in brief:
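Compounds delivered in DMSO to ARE-bla HepG2 cells (2,000 cells/well, pre-incubated 5 h) and left 16 h at 37 C. LiveBLAzer B/G FRET substrate then added for 2 h at RT before fluorescence reading.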

Test [6] is described as follows: qHTS assay for small molecule agonists of the antioxidant response element (ARE) signaling pathway - cell viability counter screen (AID 743203; calls by dose curve; further: nearly all actives have a fitted effect of over 55% in size). Put shortly: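 Compounds in DMSO were pinned onto ARE-bla HepG2 cells plated 5 hrs earlier at 2,000 cells/well. Sixteen hours later at 37C/5% CO2, CellTiter-Glo was added and luminescence measured after 30 min at room temperature.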

Test [7] in a line: qHTS assay to identify small molecule that activate the aryl hydrocarbon receptor (AhR) signaling pathway - cell viability counter screen (AID 743086).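 Further: HepG2 liver cells carrying the AhR DRE luciferase reporter; series mostly up to about 70 µM; nearly all actives have a fitted effect of over 45% in size.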 The method in brief: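 HepG2-AhR-luc (HG2L7.5c1) cells, 4000/well, were preincubated 5 h at 37C, exposed to compound in qHTS format for 24 hr at 37C, then given CellTiter-Fluor for 30 min; viability was read as fluorescence in the reporter wells.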

In test [8] the target is Peroxisome proliferator-activated receptor gamma (Homo sapiens) (UniProt P37231). The test can be described thus: qHTS assay to identify small molecule agonists of the peroxisome proliferator-activated receptor gamma (PPARg) signaling pathway (AID 743094; active means well fitted activation curve with a large enough effect in the signal ratio in the repeat runs, not every such curve was filed as active; the % refers to the signal ratio). Put shortly:
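Following 5 h plating at 37C, PPARg-bla HEK293H cells receive compound or DMSO for 17 h; fluorescence intensity is recorded after LiveBLAzer B/G loading for 1 h at room temperature.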

The target is the same in test [9]. The test can be described thus: qHTS assay to identify small molecule antagonists of the peroxisome proliferator-activated receptor gamma (PPARg) signaling pathway (AID 743191; calls by dose curve; further: series mostly up to about 63 µM; nearly all actives have a fitted effect of over 30% in size). Put shortly:
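GeneBLAzer PPARg UAS-bla HEK293H cells carrying a UAS-driven beta-lactamase reporter were plated at 3000 cells/well, preincubated 5 h at 37C, then given compound for 17 h at 37C; LiveBLAzer B/G FRET substrate was read after 1 h at room temperature.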

Test [10] is described as follows: qHTS assay for small molecule activators of the heat shock response signaling pathway - cell viability counter screen (AID 743209). Further: nearly all actives have a fitted effect of over 50% in size. The method in brief:
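Counter screen for cytotoxicity in HeLa HSE-bla reporter cells. Treatment was 5 h at 37 C; viability was detected by luminescent ATP assay (CellTiter-Glo) in the same wells as the beta-lactamase read.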

Results filed as inconclusive are left out. Activity calls are given as the source filed them. Unless noted, the call rests on the fitted dose curve; in most records, active means well fitted curve in the direction sought with a large enough effect in the repeat runs; inconclusive means weak or mixed curves; inactive means no such curve, though single readings can be large; an effect the other way counts as inactive or inconclusive.

Aryl hydrocarbon receptor (Homo sapiens), sequence (P35869 whole entry, looked up): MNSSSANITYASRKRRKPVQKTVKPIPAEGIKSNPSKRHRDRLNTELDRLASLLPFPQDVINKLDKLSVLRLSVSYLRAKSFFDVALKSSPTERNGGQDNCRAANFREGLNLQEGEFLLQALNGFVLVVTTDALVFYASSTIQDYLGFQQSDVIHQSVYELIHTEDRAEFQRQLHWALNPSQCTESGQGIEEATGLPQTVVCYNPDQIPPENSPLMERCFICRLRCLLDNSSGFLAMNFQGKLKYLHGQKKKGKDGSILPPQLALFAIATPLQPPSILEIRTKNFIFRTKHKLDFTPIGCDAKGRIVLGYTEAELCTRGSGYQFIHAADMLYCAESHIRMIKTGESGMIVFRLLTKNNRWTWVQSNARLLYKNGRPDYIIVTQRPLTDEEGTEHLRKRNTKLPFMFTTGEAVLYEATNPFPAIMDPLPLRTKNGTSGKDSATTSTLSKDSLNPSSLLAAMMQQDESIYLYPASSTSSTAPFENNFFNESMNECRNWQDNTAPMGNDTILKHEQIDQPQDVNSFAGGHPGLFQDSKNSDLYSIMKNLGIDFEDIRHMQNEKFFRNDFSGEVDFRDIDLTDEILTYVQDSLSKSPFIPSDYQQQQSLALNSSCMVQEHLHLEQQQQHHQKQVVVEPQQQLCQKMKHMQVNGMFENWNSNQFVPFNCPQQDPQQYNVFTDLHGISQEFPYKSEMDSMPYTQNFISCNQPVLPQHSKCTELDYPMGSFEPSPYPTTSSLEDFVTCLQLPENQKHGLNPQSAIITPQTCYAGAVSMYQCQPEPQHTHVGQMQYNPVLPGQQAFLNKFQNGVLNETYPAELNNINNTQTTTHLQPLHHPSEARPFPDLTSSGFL
Peroxisome proliferator-activated receptor gamma (Homo sapiens), sequence (P37231 whole entry, looked up): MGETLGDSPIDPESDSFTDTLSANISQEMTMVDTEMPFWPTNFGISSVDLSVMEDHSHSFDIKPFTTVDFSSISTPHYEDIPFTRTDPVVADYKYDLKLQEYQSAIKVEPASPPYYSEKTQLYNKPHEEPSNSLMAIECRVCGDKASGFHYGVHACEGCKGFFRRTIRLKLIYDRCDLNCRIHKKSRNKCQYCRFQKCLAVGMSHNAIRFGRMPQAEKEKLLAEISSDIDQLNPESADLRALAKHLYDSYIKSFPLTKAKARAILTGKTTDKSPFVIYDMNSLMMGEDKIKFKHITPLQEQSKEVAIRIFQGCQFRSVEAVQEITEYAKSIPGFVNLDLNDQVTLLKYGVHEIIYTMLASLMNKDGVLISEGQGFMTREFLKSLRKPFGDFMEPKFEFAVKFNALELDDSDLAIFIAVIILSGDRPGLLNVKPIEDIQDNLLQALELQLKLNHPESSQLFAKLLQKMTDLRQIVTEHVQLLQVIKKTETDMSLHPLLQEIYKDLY

In the case of `CCn1nc(Cc2ccccc2)cc1C1CCN(C[C@H]2C[C@H](N(C)[C@@H](C(=O)O)C(C)C)C[C@@H]2c2cccc(F)c2)CC1`, the Potency entry in test [1], in test [2] and in test [4] was “inactive” throughout. In addition, the outcome in test [3] was inactive.

With `O=C(Cl)c1ccc(F)c(Cl)c1`, the Potency entry in [1], in test [2], in test [5], in [6] and in [4] was “inactive” in each case. The compound was classed as inactive in test [3].

As to `Cc1nc2sccn2c(=O)c1CCN1CCC(=C(c2ccc(F)cc2)c2ccc(F)cc2)CC1`, the Potency entry in test [1], in test [2], in test [6] and in test [4] was “inactive” in each case. Besides, the outcome in [3] was inactive.

For `CCOc1cc(OCC)c(C(C)=O)cc1OCC`, the Potency result in test [7], in test [8], in test [9], in [6] and in test [4] was “inactive” throughout.

On to `C1CCN(CN2CCCCC2)CC1`, for which the Potency result in test [7], in test [8], in test [9], in test [2], in test [6] and in test [4] was “inactive” throughout. Further, the compound was classed as inactive in test [10] and in test [3].

Take `Cc1ccc(NC(=O)c2ccc(CN3CCN(C)CC3)cc2)cc1Nc1nccc(-c2cccnc2)n1`: the Potency in test [1] is 21.1 µM (active). Further, the Potency entry in test [8], in [2] and in test [6] was “inactive” each time. Further, the result in test [3] was inactive.

For `O=c1[nH]nc(-c2ccc([N+](=O)[O-])o2)o1`, the Potency result in [1], in [8], in test [2] and in [4] was “inactive” throughout. The call in [10] and in test [3] was inactive.

For the compound `Clc1ccccc1-c1nc(-c2ccncc2)no1`, the Potency entry in [7], in test [8], in [9], in [2], in test [6] and in [4] was “inactive” each time. In [5], the Potency is 1.68 µM (active). Besides, the outcome in test [10] and in test [3] was inactive.

For the compound `CCCCCCC/C=C/C=O`, the Potency entry in test [1] and in test [8] was “inactive” in each case. The compound was called inactive in test [10] and in test [3].

`CNc1ccccc1`: the Potency entry in [7], in test [8], in test [9], in test [2], in [6] and in [4] was “inactive” throughout. Further, the compound was called inactive in test [10] and in [3].

In the case of `Nc1ccc(F)cc1F`, the Potency entry in test [7], in test [8], in test [9], in test [2], in [6] and in test [4] was “inactive” each time. Further, the outcome in [10] and in [3] was inactive.

As to `C[C@H]1C[C@H]2[C@@H]3CCC4=CC(=O)C=C[C@]4(C)[C@@]3(F)[C@@H](O)C[C@]2(C)[C@@]1(O)C(=O)COP(=O)(O)O`, the Potency result in test [1], in test [8], in [2], in [5] and in test [4] was “inactive” in each case. In addition, the compound was called inactive in test [10] and in test [3].

Regarding `CCCCCCCCC(=O)OCC(C)OC(=O)CCCCCCCC` (centres undefined), the Potency result in test [1], in test [8], in [2], in [5], in test [6] and in test [4] was “inactive” each time. In addition, in [10], the call was inactive.

In the case of `CC(C)(C)N`, the Potency entry in test [1], in test [8], in test [2], in [5], in [6] and in test [4] was “inactive” in each case. Further, the call in [10] and in test [3] was inactive.

With `O=C(Nc1ccccc1)c1cc([N+](=O)[O-])ccc1Cl`, the Potency is 54.5 µM (active) in test [1] and 7.7 µM (active) in test [5]. The Potency entry in test [8], in [2], in test [6] and in test [4] was “inactive” throughout. The compound was classed as inactive in [10].

With `O=C(N[C@@H](Cc1ccccc1)[C@@H](O)C(=O)N1C[C@@H](O)[C@@H](O)C1)c1cc2cc(Cl)ccc2[nH]1`, the Potency entry in test [1], in test [8], in test [2], in [6] and in test [4] was “inactive” throughout. Besides, the outcome in test [10] was inactive.

For the compound `Sc1nc(S)nc(S)n1`, the Potency result in test [1], in test [2], in test [6] and in test [4] was “inactive” each time. Moreover, the compound was called inactive in test [3].

Regarding `CC(C(=O)O)c1ccc2c(c1)Cc1cccnc1O2` (centres undefined), the Potency result in [1], in test [8], in test [2], in test [5] and in test [4] was “inactive” in each case. The call in test [10] and in [3] was inactive.

Consider `Nc1ccc(C(=O)Oc2ccccc2)c(O)c1`, for which the Potency result in test [7], in test [8], in test [9], in test [2], in test [5] and in [4] was “inactive” throughout. In addition, the call in test [10] and in [3] was inactive.

`Nc1ccc(-c2ccc(F)cc2)cc1`: the Potency result in test [7], in test [8], in test [9], in test [2], in test [6] and in test [4] was “inactive” each time. The outcome in [10] and in test [3] was inactive.

In the case of `COc1ccc(/C=C/c2cc(OC)cc(=O)o2)cc1`, the Potency entry in test [7], in [8], in test [2], in test [6] and in [4] was “inactive” in each case. The Potency in test [5] is 0.443 µM (active). The compound was classed as inactive in test [3].

With `CC(CCl)OC(C)CCl` (centres undefined), the Potency entry in test [7], in test [8], in [9], in test [2] and in test [4] was “inactive” each time. Also, the compound was classed as inactive in test [10] and in test [3].

In the case of `Cc1c(Nc2ncccc2C(=O)O)cccc1C(F)(F)F`, the Potency entry in [2], in test [6] and in test [4] was “inactive” in each case. For the same compound, the call in test [10] and in test [3] was inactive.

Turning to `Cc1c(-c2cccnc2)c2ccccc2n1CCCCC(=O)O`, the Potency entry in test [7], in test [2], in [6] and in test [4] was “inactive” each time. Also, the call in [10] and in test [3] was inactive.

`CC(=O)c1cccnc1`: the Potency result in test [7], in test [8], in test [6] and in test [4] was “inactive” throughout. In test [10], the call was inactive.

As to `CCOc1ccc(NC(C)=O)cc1N`, the Potency result in test [8], in [9], in [2] and in test [4] was “inactive” in each case. Besides, the compound was called inactive in test [10].

For the compound `CCCCCCCCNC`, the Potency entry in test [7], in [8], in [2] and in test [4] was “inactive” in each case. Further, in [3], the outcome was inactive.

`CC/C=C\CCO`: the Potency entry in [7], in [2], in [5], in test [6] and in [4] was “inactive” each time. The call in test [10] and in [3] was inactive.

On to `Cc1cc(N)n(-c2ccccc2)n1`, for which the Potency entry in test [8], in [9], in test [2] and in test [4] was “inactive” each time. The call in [10] and in [3] was inactive.
